LYPLA2 inh – LYPLA2 (human) inhibition in PME1 counter-screen. O95372. inhibition, % at 5.9 µM. recombinant LYPLA2, FP-Rh probe fluorescence polarization. AID 2177. 320,000 compounds, 0.38% hits;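 active = inhibition above the screen-wide mean plus 3 SD, limit set per campaign, cut at about 26% in these data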
PREPL inhibitor – inhibits the human prolyl oligopeptidase-like enzyme. Q4J6C6. recombinant PREPL, fluorescence polarization activity-based probe. inhibition, % at 5.96 µM. 320,000 compounds, 0.68% hits. AID 2751
Target sequence (Q4J6C6 whole entry, looked up): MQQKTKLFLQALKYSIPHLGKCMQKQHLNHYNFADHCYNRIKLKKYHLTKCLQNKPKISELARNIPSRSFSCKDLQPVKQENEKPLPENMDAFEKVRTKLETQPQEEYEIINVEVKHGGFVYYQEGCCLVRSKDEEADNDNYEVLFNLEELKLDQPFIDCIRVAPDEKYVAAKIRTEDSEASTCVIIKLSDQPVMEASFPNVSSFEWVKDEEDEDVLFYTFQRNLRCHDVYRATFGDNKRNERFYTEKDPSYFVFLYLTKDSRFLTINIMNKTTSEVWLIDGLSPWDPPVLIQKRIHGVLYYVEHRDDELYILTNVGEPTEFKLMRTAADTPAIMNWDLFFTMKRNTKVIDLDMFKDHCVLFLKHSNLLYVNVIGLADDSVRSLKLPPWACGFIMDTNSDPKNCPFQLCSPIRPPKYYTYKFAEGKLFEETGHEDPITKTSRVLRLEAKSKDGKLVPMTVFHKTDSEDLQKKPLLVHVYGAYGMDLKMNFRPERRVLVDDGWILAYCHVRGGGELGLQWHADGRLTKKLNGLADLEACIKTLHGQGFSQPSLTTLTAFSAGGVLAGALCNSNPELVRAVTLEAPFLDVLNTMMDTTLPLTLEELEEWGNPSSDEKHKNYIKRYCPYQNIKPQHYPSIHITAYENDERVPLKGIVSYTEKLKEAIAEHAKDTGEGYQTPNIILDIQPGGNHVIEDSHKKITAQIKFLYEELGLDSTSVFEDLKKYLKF
Fam108B counter – blocks mouse Fam108B hydrolase in RBBP9 counter-screen; recombinant Fam108B, FP-Rh probe fluorescence polarization; inhibition, % at 9.51 µM; 300,000 compounds, 0.33% hits;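 active = inhibition above the screen mean inhibition plus 3 SD, computed separately per campaign, cut at about 18% in these data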;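 also: inhibitors lower polarization as less probe binds the enzyme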
PME-1 inh – PME-1 (human) inhibition | Q9Y570 | recombinant PME-1, FP-Rh probe fluorescence polarization | inhibition, % at 5.9 µM | 320,000 compounds, 0.53% hits;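 active = inhibition above the campaign mean of all compounds plus 3 SD, cut at about 26% in these data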;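 also: competitive labeling of PME-1 active site by serine hydrolase directed probe; inhibitors block probe labeling so polarization falls and inhibition rises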
LYPLA1 counter – counter-screen for PME1 inhibitors: inhibitors of human LYPLA1; O75608; 320,000 compounds, 0.16% hits; inhibition, % at 5.9 µM; recombinant LYPLA1, FP-Rh probe fluorescence polarization; AID 2174;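 active = inhibition above the mean of all tested compounds plus 3 SD, set per campaign, cut at about 14% in these data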;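 also: inhibitors block serine hydrolase probe labeling of LYPLA1 so polarization falls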
PREPL inh cf – human PREPL inhibition, confirmation. inhibition, % at 5.96 µM. recombinant PREPL, fluorescence polarization activity probe. 2,000 compounds, 67% hits. shares compounds with PREPL inhibitor
Large screens that a line does not name were inactive (follow-up assays come after a bar, where shown). The list is not random: actives were taken first. Their share in the collection is about 1.3%. Rule as the data show it, unless noted: active = inhibition above about 43%; inactive = the rest.

CCN(C[C@H]1N[C@@](Cc2ccccc2)(C(=O)OC)[C@H]2C(=O)N(C)C(=O)[C@@H]12)C(=O)NC(C)C	none (no result: LYPLA2 inh, Fam108B counter, PME-1 inh, LYPLA1 counter)
CC(C)(CC(=O)O)CC(=O)NNc1ncccc1C#N	none
CCOc1cc(/C=C2\C(=N)N3N=C(N4CCCCC4)SC3=NC2=O)ccc1OC(=O)c1ccco1	PREPL inhibitor 51 | PREPL inh cf 59
CC(=O)N1CCN(c2ccc(NCc3cccc4ccccc34)cc2)CC1	PREPL inhibitor 78 | PREPL inh cf 62
CC[C@@H](C)[C@@H]1CN([C@@H](C)CN2CCC[C@H]2CN2C(N)=NC[C@@H]2Cc2ccccc2)C(=N)N1CCc1ccc(Cl)c(Cl)c1	PREPL inhibitor 52 (no result: LYPLA2 inh, Fam108B counter, PME-1 inh, LYPLA1 counter) | PREPL inh cf inactive
COc1ccccc1C(=O)N/C(=C\c1cn(S(=O)(=O)N(C)C)c2ccccc12)C(=O)N1CCOCC1	none
CN(C)c1ccc(NC(=O)c2ccc(COc3cccc(Cl)c3)o2)cc1	PREPL inhibitor 58 | PREPL inh cf 47
Cc1ccc(C(=O)OCC(=O)Nc2cc(S(=O)(=O)N3CCOCC3)ccc2C)cc1	none
CCN1C(=O)[C@H]2[C@@H](c3ccc(-c4ccc(OC)cc4)cc3)N3CCC[C@@]3(C(=O)OC)[C@H]2C1=O	PREPL inhibitor 47 | PREPL inh cf inactive
Nc1ccc2oc(-c3ccccc3Cl)nc2c1	none
COc1ccc2cc1Oc1ccc(cc1)C[C@H]1c3cc(c(OC)cc3CCN1C)Oc1c(OC)c(OC)cc3c1[C@@H](C2)N(C)CC3	PREPL inhibitor 52 (no result: Fam108B counter) | PREPL inh cf 48
Cc1cc(OCC(=O)Nc2ccc(N3CCN(C)CC3)cc2)ccc1Cl	PREPL inhibitor 70 | PREPL inh cf 56
c1ccc(CCNc2nc(-c3ccccn3)nc3ccccc23)cc1	PREPL inhibitor 73 | PREPL inh cf 77
O=C1N/C(=C/c2ccc(N3CCOCC3)cc2)C(=O)N1Cc1ccc(F)cc1	PREPL inhibitor 48 | PREPL inh cf 75
CC(=O)N1CCN(c2ccc(NCc3ccc(-c4ccc(Br)cc4)o3)cc2)CC1	PREPL inhibitor 71 (no result: LYPLA2 inh, Fam108B counter, PME-1 inh, LYPLA1 counter) | PREPL inh cf 66
Cc1ccccc1N(CC(=O)NCc1ccccc1)C(=O)CCC(=O)Nc1nccs1	none
CCN1C(=O)[C@H]2[C@@H](c3ccc(-c4ccc(F)cc4)cc3)N3CCCC[C@@]3(C(=O)OC)[C@H]2C1=O	PREPL inhibitor 45 | PREPL inh cf inactive
CCOc1cc(/C=C2/C(=N)N3C(=NC2=O)SN=C3S(C)(=O)=O)ccc1OC(=O)c1ccco1	PREPL inhibitor 52 | PREPL inh cf 71
CN1CCc2c(sc3c2C(=O)NC(c2ccco2)N3)C1 (centres undefined)	none
c1ccc(-c2nc(N3CCCCCC3)c3ccccc3n2)nc1	PREPL inhibitor 68 | PREPL inh cf 65
CCOC(=O)C1C(=O)NC(N2CCCCC2)=NC1c1ccccc1 (centres undefined)	none
O=[N+]([O-])c1ccc(OCCOCCOc2ccc([N+](=O)[O-])cc2)cc1	none
Cc1cc(C=O)c(C)n1-c1cccc(C(=O)O)c1	none
CC[C@@H](C)[C@@H]1CN([C@@H](C)CN2CCC[C@H]2CN2C(N)=NC[C@H]2CC(C)C)C(=N)N1CCCC1CCCC1	none (no result: LYPLA2 inh, Fam108B counter, PME-1 inh, LYPLA1 counter)
CC(=O)N1CCN(c2ccc(NCc3ccc(C)s3)cc2)CC1	PREPL inhibitor 54 | PREPL inh cf inactive
Cc1cc(OC(=O)c2ccccc2C(F)(F)F)c([N+](=O)[O-])c(=O)[nH]1	none
O=C(O)c1cc(O)c2c(c1)[C@@H]([C@H]1c3cc(C(=O)O)cc(O)c3C(=O)c3c(O[C@@H]4O[C@H](CO)[C@@H](O)[C@H](O)[C@H]4O)cccc31)c1cccc(O[C@@H]3O[C@H](CO)[C@@H](O)[C@H](O)[C@H]3O)c1C2=O	PREPL inhibitor 96 (no result: LYPLA2 inh, Fam108B counter, PME-1 inh, LYPLA1 counter) | PREPL inh cf inactive
COc1cccc2cc(C(=O)C3=C(O)C(=O)N(CCN4CCOCC4)C3c3ccc(C(C)(C)C)cc3)oc12 (centres undefined)	PREPL inhibitor 53 | PREPL inh cf 56
CC[C@@H](C)[C@@H]1CN([C@@H](CN2CCC[C@H]2CN2C(N)=NC[C@H]2C(C)C)C(C)C)C(=N)N1CCc1ccc(Cl)c(Cl)c1	PREPL inhibitor 60 (no result: LYPLA2 inh, Fam108B counter, PME-1 inh, LYPLA1 counter) | PREPL inh cf 50
Cc1ccc(S(=O)(=O)N2CCN(C(=O)CN3C(=O)NC4(CCCC4)C3=O)CC2)c(C)c1	none
Cc1ccc(Nc2nc(N)nc(CSC(=S)N3CCN(c4ccccc4)CC3)n2)cc1	PREPL inhibitor 64 | PREPL inh cf inactive
COc1cc(C(=O)NCCCc2ccccc2)cc(OC)c1OC	none
CC(=O)N1CCN(c2ccc(NCc3ccc(Br)o3)cc2)CC1	PREPL inhibitor 44 (no result: Fam108B counter) | PREPL inh cf 45
OCC1OC(Oc2cccc3ccccc23)C(O)C(O)C1O (centres undefined)	none
COc1ccc(N2CCc3c(C)nc4c(OC)cc(OC)cc4c32)cc1	PREPL inhibitor 52 | PREPL inh cf 49
CCOC(=O)C1C(=O)NC(N2CCc3ccccc32)=NC1c1ccccc1 (centres undefined)	PREPL inhibitor 44 | PREPL inh cf inactive
COc1ccc2cc(/C(C)=N/NC(=S)Nc3cc(S(=O)(=O)N4CCOCC4)ccc3N3CCOCC3)ccc2c1	none
O=C(O)c1ccc(Cl)c(NC(=S)NC(=O)c2cccc(COc3ccccc3)c2)c1	none
COc1ccc(NC(=O)CN(C)CC(=O)NC2CCC(C)CC2)cc1 (centres undefined)	none (no result: Fam108B counter)
Nc1cc(Cl)ccc1C(=O)OCC(=O)NCC1CCCO1 (centres undefined)	none (no result: LYPLA2 inh, Fam108B counter, PME-1 inh, LYPLA1 counter)
CN1CCN(c2ccc(NC(=O)COc3ccccc3Cl)cc2)CC1	PREPL inhibitor 44 | PREPL inh cf inactive
O=C(CC1OC(=O)c2ccccc21)Nc1cc(Cl)ccc1N1CCCC1 (centres undefined)	none
CN(Cc1nc(-c2ccccn2)no1)S(=O)(=O)c1ccccc1	none
CC[C@@H](C)[C@@H]1CN([C@@H](C)CN2CCC[C@H]2CN2C(N)=NC[C@@H]2Cc2ccccc2)C(=N)N1CCCC1CCCC1	PREPL inhibitor 44 (no result: LYPLA2 inh, Fam108B counter, PME-1 inh, LYPLA1 counter) | PREPL inh cf 50
NC(=O)C1CCN(CC(=O)Nc2ccccc2C(=O)NC2CC2)CC1	none (no result: Fam108B counter)
COC(=O)C(C)Oc1ccc(Oc2nc(Cl)ccc2Cl)cc1 (centres undefined)	none
COc1ccc(NC(=O)CO/N=C2\CCCc3nonc32)cc1	none
COc1cccc(CNC(=O)c2cc(COc3c(F)cccc3F)on2)c1	PREPL inhibitor 50 | PREPL inh cf inactive
Cc1onc(-c2ccccc2Cl)c1C(=O)NNC(=O)c1cccc(F)c1	none
Cc1c(Cl)c([N+](=O)[O-])nn1CCCC(=O)NC1CCCCC1	none
CC(=O)Nc1ccc(Nc2ccc3c4c(cc(=O)n3C)-c3ccccc3C(=O)c24)cc1	none
CC12CCC(=O)N1C(C(=O)Nc1nnc(SCc3ccccc3F)s1)CS2 (centres undefined)	none

From PubChem BioAssay
